Screening results deposited in PubChem by Sanford-Burnham Center for Chemical Genomics.
Hits are enriched below; roughly 1.5% of the tested compounds scored in any of these assays.
CD11b adhes inh: CD11b/CD18-fibrinogen binding inhibition | P05107+P11215 | K562 CD11b/CD18 adhesion to fibrinogen, ATPlite luminescence; Mn2+ added to activate the integrin | inhibition, % at 10 µM | 0.54% of 93,000 active | AID 1497;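 active = primary inhibition of 50% or more at 10 µM, then 40% or more on retest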
PLAP activator: activators of human placental alkaline phosphatase; AID 696; P05187; purified PLAP enzyme, luminescent substrate read-out; hits give high values; 1.2% of 96,000 active; activation fold at 20 µM; in the data active = activation fold above about 2
HePTP inhibitor: human HePTP phosphatase inhibition; inhibition, % at 20 µM; recombinant HePTP phosphatase activity, OD absorbance; 0.64% of 110,000 active; P35236; in the data active = inhibition above about 50%;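 also: plate controls were vehicle for no effect and reference inhibitor for full effect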
Mac1 fbg enh: increases human CD11b/CD18 adhesion to fibrinogen; K562 CD11b/CD18 adhesion to fibrinogen, ATPlite luminescence; P05107+P11215; 0.07% of 93,000 active; activation, % at 10 µM;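 active = 10 µM primary screen giving 50% or more activity, confirmed by 40% or more on retest at that dose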
Active calls of the source: *; . = not tested or not shown.

SMILES	CD11b adhes inh	PLAP activator	HePTP inhibitor	Mac1 fbg enh
O=S(=O)(c1ccc2nc(COc3ccccc3)[nH]c2c1)N1CCOCC1	-4	2*	5	-3
O=C(O)c1cc(NC(=O)c2ccc3c(c2)C(=O)N(C2CCCCC2)C3=O)cc(C(=O)O)c1	.	.	-3	.
Cc1cc(C(=O)c2ccccc2)c2[nH]cc(C)c2c1	.	.	8	.
O=[N+]([O-])c1ccc(/C=N/C(=S)NNc2ccccc2)o1	.	.	5	.
CCCC(=Nc1cccc([N+](=O)[O-])c1)C1=C(O)CC(C)(C)CC1=O	.	.	61*	.
CC(=O)Nc1cc(-c2ccc(Cl)cc2)nn1Cc1ccc(Cl)cc1	.	.	9	.
Cc1noc(C(=O)Nc2sc3c(c2C#N)CCC3)c1Cl	58*	1	5	-5
COC(=O)c1c(NC(=S)Nc2ccccc2)sc2c1CCCC2	.	.	3	.
COc1ccc(NC(=O)CSc2ncn[nH]2)c([N+](=O)[O-])c1	1	1	.	5
c1ccc(COc2ccc(Nc3ncnc4nc[nH]c34)cc2)cc1	-3	2.3*	-1	1
Cc1cc(Cl)c2cc(C(=O)O)ccc2n1	.	.	0	.
CN(C)S(=O)(=O)c1cccc(NC(=S)Nc2cc(Cl)cc(Cl)c2)c1	100*	1.5	.	-6
COc1ccc(-c2cc(-c3ccccc3)nc(N/N=C/c3cccnc3)n2)cc1	.	.	5	.
COc1ccc2c(c1)C(C)CC(C)(C)N2C(=O)CSc1ncn[nH]1 (centres undefined)	-1	2.4*	2	-3
O=C1NCC(Cn2c3ccccc3c3ccccc32)O1 (centres undefined)	.	.	104*	.
COc1ccc(/C=N/Nc2ccccc2)cc1O	.	.	-2	.
Clc1ccccc1CN(Cc1ccccc1)c1ncnc2nc[nH]c12	.	1.7	12	.
Cc1ccc(OCC(=O)O/N=C(\N)c2ccccn2)c(C)c1	.	.	-8	.
Cc1cccc(OCC(O)CN2C(=O)NC(C)(C)C2=O)c1 (centres undefined)	.	.	104*	.
Cc1ccc2c(c1)N(CCC(=O)NCC1COc3ccccc3O1)C(=O)CO2 (centres undefined)	-8	2.2*	3	0
C=CCN1C(=O)/C(=C\c2ccc(-c3ccc(C)cc3Br)o2)C(=O)NC1=S	.	.	102*	.
CCCc1ccc(Oc2cn[nH]c2-c2ccc(O)c(C)c2O)cc1	101*	2.2*	-3	-11
CC(=O)Nc1ccc(Nc2ccc(C(F)(F)F)cc2[N+](=O)[O-])cc1	.	.	-3	.
COc1cc(OC)cc(C(=O)N2CCN(CCCc3ccccc3)CC2)c1	.	.	-1	.
CCOC(=O)c1sc(N2C(=O)C(O)=C(C(=O)c3ccco3)C2c2ccccc2)nc1C (centres undefined)	.	.	7	.
SMILES	CD11b adhes inh	PLAP activator	HePTP inhibitor	Mac1 fbg enh
COc1ccccc1Cc1noc(-c2ccc(Cl)cc2)n1	.	.	2	.
CNc1ccc([N+](=O)[O-])cc1N/C=C1\CCc2ccccc2C1=O	.	.	104*	.
CCOc1ccc(-c2nn(-c3ccccc3)cc2/C=C2\SC(=S)N(C3CCS(=O)(=O)C3)C2=O)cc1 (centres undefined)	-22	0.9	.	102
O=C(N/N=C/c1cc2c(cc1Cl)OCO2)/C(=C\c1ccc2c(c1)OCO2)NC(=O)c1ccccc1	.	.	-1	.
N#C/C(=C\c1cn[nH]c1-c1ccc(Cl)cc1)C(=O)NCc1ccccc1	11	2.1*	.	-4
COc1ccccc1/C=C/C=N/NC(=O)c1cc(C)[nH]n1	.	.	3	.
Cc1nn(Cc2ccc(C(=O)NC(C)(C)C)o2)c(C)c1Br	74*	1.3	6	-7
COc1cccc(NC(=O)COc2ccc(C)cc2C)c1	.	.	0	.
CCOC(=O)c1c(NC(=S)Nc2ccccc2)sc2c1CC(C)(CC)OC2 (centres undefined)	.	.	-11	.
CC1CCc2c(sc(NC(=O)c3cccc(C(=O)O)c3)c2C(N)=O)C1 (centres undefined)	.	.	103*	.
O=C(O)c1ccc(-c2ccc(C=C3C(=O)c4ccccc4C3=O)o2)cc1Cl	.	.	52*	.
O=C1OC(c2ccccc2)=C/C1=C/c1ccc(-c2ccc([N+](=O)[O-])cc2Br)o1	.	.	104*	.
CC(C)COc1ccc(C(=O)N2c3ccccc3CC2C)cc1 (centres undefined)	.	.	-7	.
CC(C)c1ccc(OCC(=O)Nc2ccc(OC(F)(F)F)cc2)cc1	6	.	.	20
CCOC(=O)COc1ccc(S(=O)(=O)NCc2cccnc2)cc1	4	1	8	-1
O=C(Cc1cn2ccsc2n1)Nc1nc2c(s1)CCCC2	5	2*	6	-1
Cc1cc2nc(C)n(CCCNC(=O)Nc3ccc(F)cc3)c2cc1C	-1	2.3*	.	-2
Cc1ccccc1OCCCCc1c(C)n[nH]c1C	90*	1.3	4	-6
CCn1c(CSc2nc3ccccc3[nH]2)n[nH]c1=S	-26	2.2*	6	3
COc1ccc(C(=O)N=Nc2c(O)n(CN(C)C)c3ccc(Br)cc23)cc1	.	.	87*	.
COc1c(-c2cc(-c3ccccc3)n[nH]2)c(O)c(OC)c2occc12	.	.	-13	.
Cc1n[nH]c(C)c1Sc1ccccc1N=Cc1cccc(Cl)c1	.	.	3	.
O=C(NCCc1ccc(F)cc1)C(=O)Nc1ccc(Cl)cc1	.	.	1	.
O=C1NC(=O)N(c2cccc(F)c2)C(=O)/C1=C/c1ccc(I)o1	.	.	53*	.
Cc1cc(C)c2nc(N3CCC(C(=O)NCCCN4CCCCC4)CC3)sc2c1	11	2*	.	0
SMILES	CD11b adhes inh	PLAP activator	HePTP inhibitor	Mac1 fbg enh
COc1ccc(N2CCN(Cc3nc4ccsc4c(=O)[nH]3)CC2)cc1	4	1.1	.	-4
O=c1c(Sc2ccccc2)c(C(F)(F)F)[nH]n1-c1ccccc1	56*	1	.	-2
c1cnc2c(OCc3nc4ccccc4[nH]3)cccc2c1	11	2.1*	14	3
Cc1cc2ncc(-c3ccc(Cl)cc3)c(N)n2n1	18	2*	15	-2
Cc1ccc(/C(O)=C2/C(=O)C(=O)N(CCCn3ccnc3)C2c2ccc(Cl)cc2)cc1 (centres undefined)	.	.	-2	.
NS(=O)(=O)c1ccc(NC(=O)c2c(Cl)cccc2Cl)cc1	.	.	104*	.
CCOc1ccccc1N1CC(O)=C(c2nc3ccccc3s2)C1=N	15	1	4	-4
O=C(O)CCN1C(=O)/C(=C\C(Cl)=C/c2ccc([N+](=O)[O-])cc2)SC1=S	.	.	102*	.
COc1cccc(N2C(=O)C(=O)/C(=C(\O)c3ccccc3)C2c2cccc([N+](=O)[O-])c2)c1 (centres undefined)	.	.	7	.
CC(=O)Nc1ccccc1NC(=O)Cc1ccc(Cl)cc1	.	.	-9	.
Cc1cccn2c(=O)c(/C=C3\SC(=S)N(Cc4ccco4)C3=O)c(NCCCn3ccnc3)nc12	.	.	62*	.
O=C(CC(C(=O)O)N1CCOCC1)c1ccccc1 (centres undefined)	.	.	103*	.
COc1ccc(N2CCN(CCCn3c(=S)[nH]c4ncccc4c3=O)CC2)cc1	62*	1.4	.	3
COc1ccc(CCNC(=O)C2CCN(Cc3nc(-c4ccccc4C)oc3C)CC2)cc1OC	16	2.1*	-12	-9
CCn1c(SCC(=O)c2ccc(O)c(O)c2)nnc1-c1ccc(C)cc1	22	1.1	.	-6
C=CCN1C(=O)/C(=C\c2ccc(-c3ccc(Br)cc3)o2)C(=O)NC1=S	.	.	100*	.
N#CC(C#N)=CN1CCCc2ccccc21	.	.	-1	.
